Assay outcomes as filed in PubChem BioAssay.
Compounds with a hit are over-represented: about 1.7% of the library has one in this group of screens.
Rin1-Abl PPI inh = human Rin1-Abl interaction inhibition. TR-FRET Rin1/Abl binding, biochemical. P00519+Q13671. 360,000 compounds, 0.4% hits. inhibition, % at 7.35 µM; in the data active means inhibition above about 5%, passing the limit was not always enough
SUMO1-SIM PPI = modulators of human SUMO1-mediated protein-protein interactions. P63165. SUMO1 binding to a labelled peptide, TR-FRET, 1 h. inhibition, % at 20 µM. 360,000 compounds, 0.33% hits; in the data active means inhibition above about 37%
Neddylation inh = blocks human cullin neddylation; 360,000 compounds, 0.58% hits; inhibition, % at 25 µM; TR-FRET cullin neddylation, biochemical; AID 651699; in the data active means inhibition above about 36%
Target sequence (P61081 whole entry, looked up): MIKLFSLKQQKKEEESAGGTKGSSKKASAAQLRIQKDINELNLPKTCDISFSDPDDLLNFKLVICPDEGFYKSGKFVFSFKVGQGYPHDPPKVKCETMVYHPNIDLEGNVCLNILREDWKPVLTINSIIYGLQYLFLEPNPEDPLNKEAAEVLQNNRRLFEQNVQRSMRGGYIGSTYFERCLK
Target sequence (Q13564 whole entry, looked up): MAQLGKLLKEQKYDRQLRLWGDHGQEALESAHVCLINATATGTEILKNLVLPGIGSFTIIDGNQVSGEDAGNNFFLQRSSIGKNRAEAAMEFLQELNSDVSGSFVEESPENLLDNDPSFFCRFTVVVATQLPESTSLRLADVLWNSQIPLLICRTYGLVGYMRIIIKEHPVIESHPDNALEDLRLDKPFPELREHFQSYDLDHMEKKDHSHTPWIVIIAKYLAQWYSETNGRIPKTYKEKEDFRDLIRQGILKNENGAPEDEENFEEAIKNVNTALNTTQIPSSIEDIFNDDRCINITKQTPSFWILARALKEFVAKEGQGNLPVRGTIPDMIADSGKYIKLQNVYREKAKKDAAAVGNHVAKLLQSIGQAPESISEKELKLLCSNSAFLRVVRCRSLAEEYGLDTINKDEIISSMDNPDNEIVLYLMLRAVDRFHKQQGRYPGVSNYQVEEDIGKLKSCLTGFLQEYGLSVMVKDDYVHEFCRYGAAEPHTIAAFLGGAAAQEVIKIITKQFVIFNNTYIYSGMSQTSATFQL
ATG4B inh = inhibitors of human ATG4B cysteine protease; Q9Y4P1; ATG4B cleavage of LC3-PLA2, NBD-HPC fluorescence, 1 h; inhibition, % at 8.33 µM; 340,000 compounds, 0.51% hits; in the data active means inhibition above about 40%
Rin1 Abl conf = confirmation of inhibitors of human Rin1-Abl interaction. 1,300 compounds, 49% hits. TR-FRET Rin1-Abl binding, purified proteins. AID 602124. inhibition, % at 7.35 µM. shares compounds with Rin1-Abl PPI inh
GFP quencher = GFP fluorescence interference artifact; shares compounds with Rin1-Abl PPI inh; inhibitors/quenchers counterscreen; inhibition, % at 6.75 µM; 1,300 compounds, 8.5% hits;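 further: ABL1-eGFP fusion protein alone without its partner RIN1-SBP; 0% = protein with vehicle and 100% = wells lacking protein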
GFP quench DR = GFP fluorescence interference dose response; shares compounds with Rin1-Abl PPI inh; GFP fluorescence interference/quenching counterscreen; IC50, µM; 230 tested, under 10 active; AID 602182; call rule not given here;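 further: ABL1-eGFP fusion protein alone without its RIN1 binding partner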
Neddyl conf = cullin neddylation inhibition, confirmation; 1,800 compounds, 13% hits; shares compounds with Neddylation inh; TR-FRET cullin neddylation biochemical assay; calls only at 25 µM; in the data active means inhibition above about 40%;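 further: neddylation substrate is the cullin 1 ring ligase complex with SKP2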
Active calls of the source: *; i = inactive; x = not tested or not shown; + = active, no number. Unless noted, no stated cut-off is given here; in the data, active means inhibition above about 6.5%; inactive means the rest.

SMILES	Rin1-Abl PPI inh	SUMO1-SIM PPI	Neddylation inh	ATG4B inh	Rin1 Abl conf	GFP quencher	others
Cc1nc(SCC(=O)N2CC(C)OC(C)C2)nc(C)c1C (centres undefined)	8.3*	-2.4	-2.4	-4.9	9.5*	0.1
CC(C)(C)[C@H]1C=C(C(=O)N2CCN(Cc3ccccc3)CC2)O[C@@H](OCCCCO)C1	15.7*	3.3	-16.6	-1.6	3.7	-0.1
CC(C)Cc1ccc(CN2CCCC(NC(=O)c3cnc4ccccn4c3=O)C2)cc1 (centres undefined)	-1.6	-9.2	x	6.5	x	x
Cc1ccc(CN2C(=O)C(CC(C)C)Nc3ncnc(N4CCCCC4)c32)cc1 (centres undefined)	2.1	1.2	7.9	x	x	x
Cc1nc(-c2ccccc2)sc1C(=O)NS(=O)(=O)c1ccc(CN2CCN(c3ccccc3)CC2)cc1	x	22.2	-32.0	x	x	x
COc1cc(C(=O)N2CCCC(c3cc(C(=O)NCc4ccccc4)no3)C2)cc(OC)c1C (centres undefined)	5.9	-3.6	0.9	x	x	x
O=C(Nc1ccccc1)c1ccc(NCCc2ccccc2)c([N+](=O)[O-])c1	2.1	-11.1	-28.4	-3.5	x	x
CCN(CC)c1cc(C)c2cc(NC(=O)c3ccccc3OC)ccc2n1	-1.0	-1.7	42.7*	-5.7	x	x	Neddyl conf=i
COc1cc(/C=C/C(=O)NC(=O)c2ccccc2O)ccc1O	-2.4	-15.9	17.6	-8.6	x	x
Cc1ccc([C@H]2C[C@@H](O)[C@H](n3cc(-c4ccc(F)cc4)nn3)CN2C(=O)c2cccs2)cc1	-0.3	-0.8	-3.2	x	x	x
CC1CC(=Cc2ccc(N)cc2)C(=O)O1 (centres undefined)	-2.9	-16.5	-19.2	-3.4	x	x
CCOc1ccccc1N(C(=O)c1snc(C(N)=O)c1N)C(C(=O)NCC1CCCO1)c1ccc2ncccc2c1 (centres undefined)	21.3*	-11.4	51.8*	-2.2	28.5*	-1.0	GFP quench DR=>67.5;Neddyl conf=i
Cc1cc2c(cc1C)-n1nnnc1C(N(C)CCc1ccccc1)C(=O)N2 (centres undefined)	x	5.5	3.3	x	x	x
O=C(Nc1ccccc1C(=O)O)c1cccc(C(=O)Nc2ccccc2C(=O)O)c1	0.7	34.3	14.3	3.1	x	x
CC1=C(C(=O)N(C(C)C)C(C)C)CC(CC(=O)NC(c2ccccc2)c2ccccc2)C(=O)N1Cc1ccc(C(C)(C)C)cc1 (centres undefined)	1.8	0.2	-0.8	x	x	x
Cc1ccc(Cl)cc1N1CCN(C(CC(C)C)c2nnnn2CC2CCCO2)CC1 (centres undefined)	7.4*	-1.5	-8.8	8.3	-2.2	0.9
CCC(=O)NC(c1cccs1)c1cc([N+](=O)[O-])c2cccnc2c1O (centres undefined)	10.4*	-24.7	-31.7	-10.2	6.3*	9.3*
O=C(c1cc2c(s1)-c1ccccc1OC2)N1CCc2ccccc2C1	0.1	-0.7	x	10.7	x	x
CCCCSCc1[nH]c(=O)[nH]c1C(=O)CCCCC(=O)OCC	47.7*	-1.2	1.3	-9.4	46.4*	-1.3	GFP quench DR=>67.5
CCCCSc1nnc(-c2ccc(NC(=O)CCc3ccccc3)cc2)n1C	6.2*	9.7	0.7	0.7	9.0*	0.9
O=C(Cc1cccc(NC(=O)C2CCCN(C(=O)C3CCCC3)C2)c1)Nc1ccc(C(=O)N2CCOCC2)cc1 (centres undefined)	-2.6	-1.2	0.7	1.2	x	x
COc1ccc(N2CCN(C(=O)CSc3nnc(-c4cccnc4)n3-c3ccccc3)CC2)cc1	8.1*	2.3	1.6	-11.2	5.2	-0.5
O=C(NCCC1=CCCCC1)c1cc(COc2ccc(F)cc2Cl)on1	2.3	2.7	3.2	17.5	x	x
CCOC(=O)CC1ON(C)C(=O)N1c1ccc(Cl)cc1Cl (centres undefined)	7.0*	-0.4	-9.3	6.6	0.2	-2.1
CC(C)c1ccc(/C=C/C(=O)NC(=S)Nc2ccc(CN3CCOCC3)cc2)cc1	0.8	-4.1	40.2*	-11.6	x	x	Neddyl conf=i
SMILES	Rin1-Abl PPI inh	SUMO1-SIM PPI	Neddylation inh	ATG4B inh	Rin1 Abl conf	GFP quencher	others
O=C1c2ccccc2C(=O)C12OC2c1cccc2ccccc12 (centres undefined)	13.3*	38.6*	-22.4	-15.3	x	x
CN(CC(=O)Nc1ccc(Cl)c(Cl)c1)C(=O)/C=C/c1ccc(F)cc1	9.5*	-1.5	-1.2	-1.2	-0.6	-2.8
Nc1nc(N2CCN(C(=O)c3ccco3)CC2)nc2ccccc12	8.7*	2.2	x	-15.1	3.5	-0.1
C[N+](=O)C1C(=O)Nc2ccccc21 (centres undefined)	x	-31.0	-19.9	x	x	x
O=C(CCN1C(=O)[C@@H]2Cc3ccccc3CN2C1=O)NCc1ccc(Cl)cc1	29.1*	5.1	-16.1	-4.7	-1.3	0.3
COc1ccc(C(O)c2ncc(-c3ccccc3Cl)[nH]2)cc1F (centres undefined)	-2.7	3.1	-2.3	x	x	x
O=S(=O)(c1ccc(Cl)cc1)N1CCC2(CC1)OCCO2	12.4*	6.1	-2.5	-5.8	0.2	-1.9
O=C(NC(=O)c1c(F)cccc1F)Nc1cccc(Oc2ncc(Cl)cn2)c1	3.0	2.6	-12.0	-6.0	x	x
CN1CCN(C(c2ccccn2)c2cc(Cl)c3cccnc3c2O)CC1 (centres undefined)	25.7*	-5.6	8.2	-4.1	21.8*	4.0	GFP quench DR=>67.5
CN(C)c1ccc(O)c2c1CC1CC3[C@@H](N(C)C)C(=O)C(C(N)=O)C(=O)[C@]3(O)C(=O)C1C2=O (some centres undefined)	13.4*	-4.3	-1.4	-6.6	7.8*	3.1
NC(=O)c1nsc(C(=O)N(c2ccccc2)C(C(=O)NCC2CCCO2)c2ccc3ncccc3c2)c1N (centres undefined)	2.3	-16.6	x	1.4	x	x
CC1(C(=O)NS(=O)(=O)c2cccc(Cl)c2)CCN1C(=O)CC1CC1 (centres undefined)	-3.3	-5.5	4.1	x	x	x
Cc1noc(C)c1NC(=O)NC(c1ccccc1)c1ccccc1	6.3*	1.6	-7.5	8.1	0.5	0.1
COc1ccc2cc3cc(C(=O)NCCCN4CCc5ccccc5C4)sc3nc2c1	-7.2	-7.8	47.1*	-8.4	x	x	Neddyl conf=+
NC(=O)c1cnn2c(-c3cccc(C(F)(F)F)c3)ccnc12	0.9	-12.2	48.0*	-1.9	x	x	Neddyl conf=i
Cc1c(NC(=O)c2ccc(Cl)s2)c(=O)n(-c2ccccc2)n1C	6.2*	0.3	-2.5	-5.4	-1.7	0.8
CCNC(=O)C1(C)CCCN(C(=O)c2oc3ccccc3c2C)C1 (centres undefined)	-3.9	4.9	-4.1	x	x	x
COc1ccc(C(=O)c2ncc(C(F)(F)F)cc2Cl)cc1	1.7	1.8	-5.2	-1.6	x	x
Cc1c(C)c2ccc(OCC(=O)N(C)C)c(C)c2oc1=O	-3.2	-2.5	x	-4.4	x	x
CCCC(=O)NC(c1ccc(OC)cc1)c1ccc2cccnc2c1O (centres undefined)	2.9	-8.7	0.8	-10.5	x	x
COc1cccc(/C=N/Nc2nn3cnnc3c3ccccc23)c1O	-2.5	3.0	-25.5	-43.4	x	x
COc1ccccc1C=NN=C(NN=Cc1ccccc1OC)NN=Cc1ccccc1OC	3.6	3.7	19.6	1.3	x	x
O=C1CC(=O)N(C2CCCCC2)C(=O)N1c1ccccc1S(=O)(=O)Oc1ccccc1	3.7	3.3	-3.3	x	x	x
